# Out of some 4,800 compounds screened, about 410 (8.5%) showed an effect of 50% or more. This excerpt belongs to a sample that is enriched for strong results.
# System: Plasmodium falciparum
# Experiment: Confirmatory screen in NF54 pLDH assay, in single point, at 2uM, 72h
# Format: functional, Erythrocyte
# Conditions: timepoint 72 hour
row,Structure (SMILES),% Inhibition [%]
1,O=c1nc2n(nc1-c1ccccc1)C1(CCC1)Nc1ccccc1-2,60
2,CO[C@@H](CNC(=O)c1nc2n(n1)-c1ccccc1S(=O)(=O)N2)c1ccccc1,0
3,COc1ccc(NC(=O)[C@@H](C)C2CCOCC2)cc1,-5
4,CCn1cc(C(=O)N(C2CCCCC2)C2CCCCC2)c(C)n1,-13
5,CN1CCC(NCC[C@@H](Cc2ccccc2Cl)c2ccc(Cl)cc2)CC1,92
6,Cc1ccc(NC(=O)Nc2cccc(-c3ccc(N4CCN(C)CC4)nn3)c2)cc1C,13
7,COc1cccc(C(=O)C[n+]2cc(-c3ccc(Br)cc3)n(C)c2N)c1,4
8,Cc1cccc([C@@H](NC(=O)Nc2ncco2)C(F)(F)F)c1,-15
9,CC(C)NC(=O)N(C)Cc1ccc(F)cc1,8
10,O=C(NCc1cccc(Cl)c1)[C@H]1CCCN(c2nc3cccnc3n(Cc3ccccc3)c2=O)C1,-7
11,COc1ccc2c(c1)OC13CCN(C)CC1C2C(C(=O)c1ccccc1OC)C(=O)N3 (stereo not drawn),10
12,O=C(Nc1cc(N2CCCS2(=O)=O)ccc1O)c1cccc(Oc2cccc(C(F)(F)F)c2)c1,97
13,N=C1CCCN1c1c(Cl)cccc1Cl,5
14,CCC[C@H](C)c1nc(N2CCN(C(=O)Cc3ccc(OC)cc3)CC2)c2cnn(-c3ccccc3)c2n1,9
15,Cc1c(C(=O)NC2CC2)cc(-c2ccccc2)n1C,6
16,O=C(Nc1ccc(Cn2ccnc2)cc1)c1cc2ccccc2cc1OC(F)F,-12
17,COc1cccc(-c2cc3c(N4CCN(c5ccccn5)CC4)nccn3n2)c1,4
18,O=C(N[C@@H](N1CCCCC1)C(Cl)(Cl)Cl)c1ccc(Cl)cc1,0
19,Cc1cccnc1C(F)(F)C(=O)Nc1cc(C)c(O)c(C)c1,11
20,Cc1cnc(C2CCN(C(=O)[C@@H]3CNC(=O)O3)CC2)s1,2
21,CCn1nc(C)c(CN(C)S(=O)(=O)c2ccc(N3CCCC3=O)cc2)c1C,-1
22,Cn1c(Cc2n[n+]3c(-c4ccccc4)cc(-c4ccccc4)nc3n2C)n[n+]2c(-c3ccccc3)cc(-c3ccccc3)nc12,95
23,CCOc1cc(C(=O)Nc2ccc3nc4c(c(Nc5ccc(OC)c(OC)c5)c3c2)CCCC4)cc(OCC)c1OCC,103

row,Structure (SMILES),% Inhibition [%]
1,CCCc1ccc(OCCNC(=O)C2CCCC2)cc1,3
2,CCN1CCN(C(=O)c2ccccc2N2CCC(NC(=O)c3cccc(Br)c3)CC2)CC1,40
3,O=S(=O)(c1cccc(Cl)c1)N1CCc2nc(N3CCCCC3)nc(Oc3ccccc3)c2C1,78
4,O=C(CN1C(=O)COc2ccccc21)N1CCC[C@H](c2nc3ccccc3s2)C1,-13
5,CCOCC(=O)Nc1ccc(OC(F)(F)F)cc1,-14
6,C[C@@H](C(=O)Nc1ncc[nH]1)c1ccc2c(c1)[nH]c1ccc(Cl)cc12,16
7,c1csc(CNC2CCCCCCC2)c1,-2
8,O=C1CCN(C(=O)COc2ccc(-c3ccccc3)cc2Cl)CCN1,-12
9,COc1nc(-c2cccc(C(=O)NCC3CCOCC3)c2)ncc1F,80
10,O=C(Cn1cccn1)Nc1cccc(S(=O)(=O)N2CCCC2)c1,-8
11,CC(C)c1ccc(N2C(=O)[C@H](CC(=O)N3CCN(C)CC3)N=C2O)cc1,9
12,Cn1nc(C(=O)NC2CCCCC2)cc1C(=O)NC1CCCCC1,12
13,c1cn2cnnc2c(N(CC2CC2)CC2CC2)n1,-5
14,O=C(Nc1ccccc1Cl)Nc1cccc2c(-c3ccccc3)c(C(=O)N3CCOCC3)[nH]c12,12
15,COC(=O)c1ncn2c1C(=O)N(Cc1ccccc1OC)[C@](C)(C(=O)NC1CCCCC1)C2,11
16,O=C1NCCC[C@@H]1Nc1ccc(C(F)(F)F)nn1,2
17,Cc1nn(C)c(C)c1CNc1ccc2c(c1)CCC(=O)N2,-13
18,CC(C)(C)OC(=O)NC1CCN(c2ncc(C(=O)NCc3ccc(F)c(Cl)c3)c(N)n2)CC1,-10
19,Cn1ccc(C(=O)Nc2ccc(-c3ccccc3)cn2)cc1=O,-11
20,COc1ccccc1C(=O)N(Cc1cccs1)c1ccc(C)c(Cl)c1,1
21,Cc1cc(C(=O)N2CCC3(CCNCC3)CC2)ccc1F,7
22,C[n+]1ccccc1/C=C/c1c[nH]c2ccccc12,81
23,Cc1cc2nc(C(=O)NC3CCN(Cc4ccccc4)CC3)c(=O)n(C)c2cc1C,-6

row,Structure (SMILES),% Inhibition [%]
1,CCOC(=O)c1ncn(C2CCN(C(=O)c3cccc(Cn4ccnc4)c3)CC2)c1N,5
2,Cn1n[n+](CCCCC(Cl)(Cl)Cl)c2ccccc21,52
3,CC(C)C[C@@H]1N[C@H](C(=O)NCCN(C)C)Cc2c[nH]c3cccc1c23,-19
4,COc1ccc(-c2nccn3cc(C(=O)NCCc4ccncc4)nc23)cc1,5
5,CCc1cccc(NC(=O)C2CCN(c3c(C)n(-c4ccccc4)c(=O)n(CC(C)C)c3=O)CC2)c1,5
6,O=C(c1ccc2c(c1)OCO2)N1CCn2c1nc1ccccc12,3
7,Nc1ccc(Cc2nnc3n2CCC3)cc1,8
8,N#Cc1ccccc1OCc1csc(-c2ccccn2)n1,6
9,Nc1ncncc1C(=O)NCCc1c[nH]c2ccc(F)cc12,6
10,CC(C)(C)c1cc(N)c2ccccc2n1,-6
11,O=C(Nc1[nH]c(=O)ncc1F)c1coc(-c2ccccc2)n1,71
12,Cc1cc(CN(C)Cc2nccn2C)ccc1N1CCCCC1,1
13,COc1cccc(CNCCN2CCOCC2)c1OCc1ccc(Cl)cc1Cl,11
14,CNCC(=O)Nc1ccccc1C(F)(F)F,-9
15,CCOc1cccc(NCc2c(N)ncnc2OC)c1,13
16,CC1CCCC(C)N1C(=O)CN(C)c1cccc2cccnc12 (stereo not drawn),4
17,Cc1nnc(NC(c2cnc3ccccc3c2)[C@H]2C[C@@H](O)C2)s1 (stereo partly drawn),12
18,CCOc1ccc(NC(=O)c2cn3nc(-c4ccc(OCC)cc4)cc3nc2C2CCN(C(=O)OC(C)(C)C)CC2)cc1,16
19,Cc1cc(-c2nc(C3(c4ccncc4)CCC3)no2)ccn1,4
20,c1coc([C@H](CNC2CCCC2)N2CCCC2)c1,-12
21,CCn1c(=O)c(N2CCC[C@H](C(=O)NCc3cccc(C)c3)C2)nc2ccccc21,14
22,CCOc1cc(-c2cc(-c3ccccc3O)nc3ccc4ccccc4c23)cc(Br)c1O,92
